Where “and” joins values, the source holds several entries; their conditions need not be identical. Identical values can stand only once. About 83,000 compounds went through this panel and 20% of them were active in at least one assay; those are over-represented in the sample as a whole.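 48-hour exposure, single concentration, 96-well plates; percent growth endpoint where 0 means no net growth. Active: below 10.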
Tests used:
Test in all cases: NCI-60 one-dose screen, 48 h (100 = growth as untreated, 0 = no growth, -100 = all killed)
Settings in all cases: 10 µM unless noted
SK-MEL-2 melanoma = test system: SK-MEL-2 melanoma
EKVX NSCLC = test system: EKVX NSCLC
SN12C renal = test system: SN12C renal
UO-31 renal = test system: UO-31 renal
ACHN renal = test system: ACHN renal
CAKI-1 renal = test system: CAKI-1 renal
A498 renal = test system: A498 renal
CCRF-CEM leukemia = test system: CCRF-CEM leukemia
MOLT-4 leukemia = test system: MOLT-4 leukemia
SR leukemia = test system: SR leukemia
RPMI-8226 leukemia = test system: RPMI-8226 leukemia
OVCAR-8 ovarian = test system: OVCAR-8 ovarian
OVCAR-5 ovarian = test system: OVCAR-5 ovarian
OVCAR-4 ovarian = test system: OVCAR-4 ovarian
SK-OV-3 ovarian = test system: SK-OV-3 ovarian
IGROV1 ovarian = test system: IGROV1 ovarian
OVCAR-3 ovarian = test system: OVCAR-3 ovarian
HS 578T breast = test system: HS 578T breast
NCI/ADR-RES ovarian = test system: NCI/ADR-RES ovarian
TK-10 renal = test system: TK-10 renal

Measured: growth

Cc1nc2c(=O)[nH]c(=S)[nH]c2[nH]c1=O
inactive: SK-MEL-2 melanoma 102% and 114% | EKVX NSCLC 102% and 109% | SN12C renal 102% and 97.1% | UO-31 renal 93.8% and 87.3% | ACHN renal 103% and 97.6% | CAKI-1 renal 94.4% and 93.9% | A498 renal 97.5% and 97.3% | CCRF-CEM leukemia 101% and 104% | MOLT-4 leukemia 100% and 103% | SR leukemia 112% | RPMI-8226 leukemia 104% and 105% | OVCAR-8 ovarian 103% | OVCAR-5 ovarian 109% and 102% | OVCAR-4 ovarian 113% | SK-OV-3 ovarian 112% and 107% | IGROV1 ovarian 107% and 113% | OVCAR-3 ovarian 118% and 111% | HS 578T breast 102% | NCI/ADR-RES ovarian 106% and 103%

O=C(O)Cc1cc(=O)[nH]n(-c2ccccc2)c1=O
inactive: SK-MEL-2 melanoma 116% | EKVX NSCLC 96% | SN12C renal 97.9% | UO-31 renal 101% | ACHN renal 105% | CAKI-1 renal 83.5% | A498 renal 97.6% | CCRF-CEM leukemia 112% | MOLT-4 leukemia 88.3% | SR leukemia 88.9% | RPMI-8226 leukemia 117% | OVCAR-8 ovarian 90% | OVCAR-5 ovarian 100% | OVCAR-4 ovarian 103% | SK-OV-3 ovarian 98% | IGROV1 ovarian 115% | OVCAR-3 ovarian 110% | HS 578T breast 117% | NCI/ADR-RES ovarian 115%

N=C(N=C(N)N)N1CCOCC1
inactive: SK-MEL-2 melanoma 111% and 99.2% | EKVX NSCLC 103% and 105% | SN12C renal 99.4% and 96.7% | UO-31 renal 83.8% and 85% | TK-10 renal 103% and 97.9% | CAKI-1 renal 94.8% and 103% | A498 renal 91.7% and 102% | CCRF-CEM leukemia 107% and 93.8% | MOLT-4 leukemia 105% and 102% | SR leukemia 103% | OVCAR-8 ovarian 105% and 106% | OVCAR-5 ovarian 99.3% | OVCAR-4 ovarian 95.4% and 108% | SK-OV-3 ovarian 101% and 104% | IGROV1 ovarian 100% and 109% | OVCAR-3 ovarian 114% and 107% | HS 578T breast 105% and 100%

O=C(O)c1ccc2c3ccc(C(=O)O)c4c(C(=O)O)ccc(c5ccc(C(=O)O)c1c25)c43
inactive: SK-MEL-2 melanoma 91.3% | EKVX NSCLC 101% | SN12C renal 101% | UO-31 renal 85.8% | ACHN renal 107% | CAKI-1 renal 80% | A498 renal 108% | CCRF-CEM leukemia 111% | MOLT-4 leukemia 106% | SR leukemia 104% | RPMI-8226 leukemia 135% | OVCAR-8 ovarian 98% | OVCAR-5 ovarian 84.2% | OVCAR-4 ovarian 103% | SK-OV-3 ovarian 107% | IGROV1 ovarian 42.4% | OVCAR-3 ovarian 101% | HS 578T breast 107% | NCI/ADR-RES ovarian 114%

COc1ccc(C(=O)C(O)c2ccc(OC)cc2)cc1 (stereo unspecified)
inactive: SK-MEL-2 melanoma 111% and 108% | EKVX NSCLC 107% and 110% | SN12C renal 113% and 112% | UO-31 renal 89.1% and 90.7% | TK-10 renal 102% and 107% | CAKI-1 renal 104% and 100% | A498 renal 97.4% and 104% | CCRF-CEM leukemia 108% and 105% | MOLT-4 leukemia 107% and 100% | SR leukemia 102% and 94% | RPMI-8226 leukemia 112% and 106% | OVCAR-8 ovarian 99.8% and 101% | OVCAR-5 ovarian 111% and 109% | OVCAR-4 ovarian 103% and 102% | SK-OV-3 ovarian 106% and 101% | IGROV1 ovarian 102% and 110% | OVCAR-3 ovarian 112% and 107% | HS 578T breast 112% and 102% | NCI/ADR-RES ovarian 102%

CC(CN(C)C)CN1c2ccccc2Sc2ccccc21 (stereo unspecified)
inactive: SK-MEL-2 melanoma 91.3% and 103% | EKVX NSCLC 83% and 104% and 73.8% | SN12C renal 65% and 85.2% and 80.5% | UO-31 renal 51.7% and 77.9% and 71.7% | ACHN renal 76.1% and 92.2% and 85.9% | CAKI-1 renal 62.3% and 69.6% | A498 renal 108% and 95% and 82.6% | CCRF-CEM leukemia 82.1% and 85.3% and 77.6% | MOLT-4 leukemia 75.7% and 100% and 76.7% | SR leukemia 79.1% and 96.2% and 45.7% | RPMI-8226 leukemia 74.9% | OVCAR-8 ovarian 95.7% and 109% and 101% | OVCAR-5 ovarian 88.9% and 79.7% | OVCAR-4 ovarian 88.1% and 102% and 84% | SK-OV-3 ovarian 97.2% and 95.8% and 101% | IGROV1 ovarian 73.5% and 92% | OVCAR-3 ovarian 114% and 98.6% and 90.7% | HS 578T breast 77.5% and 91.1% and 67.1%

CC(C)=NOC(C)C(=O)O (stereo unspecified)
inactive: SK-MEL-2 melanoma 107% | EKVX NSCLC 95.9% | SN12C renal 94.1% | UO-31 renal 97.5% | ACHN renal 102% | CAKI-1 renal 104% | A498 renal 89.2% | CCRF-CEM leukemia 103% | MOLT-4 leukemia 105% | SR leukemia 92% | RPMI-8226 leukemia 111% | OVCAR-8 ovarian 90.2% | OVCAR-5 ovarian 101% | OVCAR-4 ovarian 108% | SK-OV-3 ovarian 115% | IGROV1 ovarian 135% | OVCAR-3 ovarian 114% | HS 578T breast 108% | NCI/ADR-RES ovarian 99.6%

O=C1Cc2ccccc2C(=O)N1
inactive: SK-MEL-2 melanoma 92.4% | EKVX NSCLC 99.2% | SN12C renal 96.7% | UO-31 renal 75.5% | TK-10 renal 91% | CAKI-1 renal 77% | A498 renal 103% | CCRF-CEM leukemia 41.1% | MOLT-4 leukemia 69.8% | SR leukemia 30.4% | RPMI-8226 leukemia 48.9% | OVCAR-8 ovarian 56.2% | OVCAR-5 ovarian 96.1% | OVCAR-4 ovarian 63.4% | SK-OV-3 ovarian 98.9% | IGROV1 ovarian 76.8% | OVCAR-3 ovarian 76.3% | HS 578T breast 103% | NCI/ADR-RES ovarian 91.8%

O=C(OCc1ccccc1)c1ccccc1
inactive: SK-MEL-2 melanoma 126% and 87.8% | EKVX NSCLC 101% and 104% | SN12C renal 93.2% and 117% | UO-31 renal 107% and 64.8% | ACHN renal 111% and 98.1% | CAKI-1 renal 99.7% and 90.2% | A498 renal 88.6% and 81.3% | CCRF-CEM leukemia 104% | MOLT-4 leukemia 102% and 83.3% | SR leukemia 104% and 86.5% | RPMI-8226 leukemia 99.5% | OVCAR-8 ovarian 101% and 95.7% | OVCAR-5 ovarian 102% and 91.7% | OVCAR-4 ovarian 108% | SK-OV-3 ovarian 99.1% and 93.6% | IGROV1 ovarian 120% and 87.4% | OVCAR-3 ovarian 116% | HS 578T breast 105% | NCI/ADR-RES ovarian 107% and 99.7%

Nc1[nH][nH]c(=O)c1N=Nc1ccccc1
inactive: SK-MEL-2 melanoma 122% and 100% | EKVX NSCLC 85.3% and 91.3% | SN12C renal 97.6% and 106% | UO-31 renal 82.7% and 85.1% | TK-10 renal 112% and 109% | A498 renal 86.8% and 86.2% | CCRF-CEM leukemia 108% | MOLT-4 leukemia 121% and 100% | SR leukemia 125% and 98.6% | RPMI-8226 leukemia 110% | OVCAR-8 ovarian 102% and 108% | OVCAR-5 ovarian 101% and 109% | OVCAR-4 ovarian 99.6% | SK-OV-3 ovarian 101% and 107% | IGROV1 ovarian 109% and 104% | OVCAR-3 ovarian 106% and 111% | HS 578T breast 107% and 130% | NCI/ADR-RES ovarian 106% and 105%
